The target of assay [1] is Norway rat Vesicular Monoamine Transporter (VMAT2), neurotransmitter transporter, Slc18a2 (gene 25549) (UniProt Q01827). Put plainly: NVS_TR_rVMAT2: NovaScreen (NVS) Transporter Assay for Norway rat Vesicular Monoamine Transporter (VMAT2), neurotransmitter transporter (AID 2283376).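 Also: actives lower the bound radioligand signal below the DMSO level.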 A digest of the protocol: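 Using rat forebrain membranes, specific radioligand binding to VMAT2 was measured by filtration and scintillation counting after 1 hour. Chemicals screened at 25 uM in duplicate, actives retested in concentration series, DMSO baseline.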

The target in assay [2] is Estrogen receptor (Homo sapiens) (UniProt P03372). Put plainly: NVS_NR_hER: NovaScreen (NVS) Nuclear Receptor Binding Assay for human Estrogen Receptor (ER) (AID 2283348). In a few lines:
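Cell-free MCF7-derived ER preparation, specific radioligand displaced by test compound, read by scintillation counting 18 h post-dosing. Duplicate single-point 25 uM screen, then concentration-response confirmation; DMSO baseline.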

The nature of assay [3]: TOX21_p53_BLA_p2_viability: Viability Assessment in the Tox21 HCT-116 p53 Agonism Beta-lactamase Assay, Phase 2 (AID 2283591).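 Also: actives lower the ATP signal meaning cytotoxicity.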 A digest of the protocol: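 Cytotoxicity readout: CellTiter-Glo ATP luminescence, 30 min at room temperature, after the beta-lactamase read. Cells were HCT116 exposed 16 h at 37C to compounds pin-transferred at 217-fold dilution from DMSO stocks.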

Assay [4] has as its target Cellular tumor antigen p53 (Homo sapiens) (UniProt P04637). Put plainly: TOX21_p53_BLA_p2_ratio: Tox21 HCT-116 p53 Agonism Beta-lactamase Assay, Ratio, Phase 2 (AID 2283592). A digest of the protocol:
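First, HCT116 reporter cells settle for 5 h at 37C. Next, DMSO compound solutions are pinned in (217-fold dilution) and left 16 h. Finally, CCF4-AM substrate is loaded 2 h at room temperature and the 460/530 nm ratio read.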

The nature of assay [5]: TOX21_p53_BLA_p3_viability: Viability Assessment in the Tox21 HCT-116 p53 Agonism Beta-lactamase Assay, Phase 3 (AID 2283593).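 Also: cells exposed to compound for 16 h before reading.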 A digest of the protocol:
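Cellular ATP was quantified by CellTiter-Glo luminescence, read after 30 min at room temperature. Beforehand, HCT116 cells (4000/well) received compound 5 h post-seeding, 217-fold diluted from DMSO, then incubated 16 h at 37C.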

The target in assay [6] is Cellular tumor antigen p53 (Homo sapiens) (UniProt P04637). Put plainly: TOX21_p53_BLA_p3_ratio: Tox21 HCT-116 p53 Agonism Beta-lactamase Assay, Ratio, Phase 3 (AID 2283596). In a few lines:
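Cells were seeded at 4000/well, rested 5 h at 37C, then dosed with DMSO compound solutions (217-fold dilution) for 16 h. CCF4-AM substrate was loaded for 2 h at room temperature, and the 460/530 nm emission ratio was fitted for gain of signal versus DMSO.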

Assay [7] is described as follows: TOX21_p53_BLA_p4_viability: Viability Assessment in the Tox21 HCT-116 p53 Agonism Beta-lactamase Assay, Phase 4 (AID 2283597).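 Also: hits lower the luminescence signal meaning cytotoxicity.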 In a few lines:
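4000 HCT116 cells per well; 5 h attachment; compounds from DMSO, 217-fold dilution; 16 h at 37C. Then CCF4-AM, 2 h RT, followed by CellTiter-Glo, 30 min RT, luminescence. Decrease = cytotoxicity.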

Assay [8] concerns the target Cellular tumor antigen p53 (Homo sapiens) (UniProt P04637). Description: TOX21_p53_BLA_p5_ratio: Tox21 HCT-116 p53 Agonism Beta-lactamase Assay, Ratio, Phase 5 (AID 2283599). A digest of the protocol:
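Beta-lactamase reporter ratio (blue 460 nm over green 530 nm, 405 nm excitation) after 2 h CCF4-AM loading, in HCT-116 cells exposed 16 h at 37 C to compounds pinned at 217-fold dilution. Increases relative to DMSO baseline scored.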

Assay [9] is described as follows: TOX21_p53_BLA_p5_viability: Viability Assessment in the Tox21 HCT-116 p53 Agonism Beta-lactamase Assay, Phase 5 (AID 2283600). A digest of the protocol: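 Decreased CellTiter-Glo luminescence denotes lost viability. Exposure: 16 h at 37C, 5% CO2, with compounds from DMSO stocks diluted 217-fold in wells of 4000 cells.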
The target of assay [10] is Cellular tumor antigen p53 (Homo sapiens) (UniProt P04637). Description: TOX21_p53_BLA_p4_ratio: Tox21 HCT-116 p53 Agonism Beta-lactamase Assay, Ratio, Phase 4 (AID 2283601). A digest of the protocol: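 Signal is the blue/green (460nm/530nm) ratio of cleaved versus uncleaved CCF4-AM substrate, read after 2 h substrate loading. Cells were HCT116 carrying the p53-responsive beta-lactamase reporter, dosed 16 h at 37C, 5% CO2; CellTiter-Glo measured in parallel.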

Assay [11] can be described thus: CCTE_Harrill_HTTr_Viability_MCF7: CCTE's 6-hour Cell Viability Assessment for the High-Throughput Transcriptomics (HTTr) Platform, in MCF-7 cells cultured in DMEM + 10% fetal bovine serum, Harrill Lab (AID 2284010; active = hit-call score of the fitted dose curve at least 0.9, where 1 is the maximum; inactive = score below 0.9). A digest of the protocol:
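PI exclusion, high-content imaging; 8-pt dilution series, 6 h exposure; bidirectional fit vs DMSO (neg. ctrl/baseline); gain of signal = loss of membrane integrity.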

Assay [12] in a line: CCTE_Harrill_HTTr_Apoptosis_MCF7: CCTE's 6-hour Apoptosis Assessment for the High-Throughput Transcriptomics (HTTr) Platform, in MCF-7 cells cultured in DMEM + 10% fetal bovine serum, Harrill Lab (AID 2284011; active = hit-call score of the fitted dose curve at least 0.9, where 1 is the maximum; inactive = score below 0.9). In a few lines:
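MCF-7 cells in DMEM + 10% FBS exposed 6 h to chemicals over an eight-point dilution series. Caspase-3/7 activation imaged by high-content CellEvent Green staining; fitted bidirectionally versus DMSO.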

A short description of assay [13]: CCTE_Harrill_HTTr_CellCount_MCF7: CCTE's Cell Proliferation Assessment for the High-Throughput Transcriptomics (HTTr) Platform, Harrill Lab (AID 2284012).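 Also: count of Hoechst-stained nuclei per well by high-content imaging in MCF-7 cells; cells exposed to compound for six hours; intended direction is loss of nuclei count meaning fewer cells.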 In a few lines:
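Readout: Hoechst nuclear count by high-content imaging. MCF-7, 8-point dilution series, 6 h exposure. Bidirectional fit vs DMSO baseline.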

Assay [14] has as its target rat Oxytocin Receptor (OXT), Oxtr (gene 25342) (UniProt P70536). Description: NVS_GPCR_rOXT: NovaScreen (NVS) G Protein-Coupled Receptor Assay for rat Oxytocin Receptor (OXT) (AID 2283330). A digest of the protocol:
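Binding to rat uterine membrane receptor was followed by scintillation counting of filter-trapped radioligand after 1 h. A 25 uM duplicate single-point screen preceded concentration series with a top of 50 uM. Signal loss was analysed relative to DMSO.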

Assay [15] addresses bovine Gamma-Aminobutyric Acid Type A Receptor BDZ, alpha 1 site (GABARa1), GABRA1 (gene 780973) (UniProt P08219). Put plainly: NVS_LGIC_bGABARa1: NovaScreen (NVS) Ligand-Gated Ion Channel Assay for bovine Gamma-Aminobutyric Acid Type A Receptor BDZ, alpha 1 site (GABARa1) (AID 2283321). In a few lines:
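Bovine cortex membrane preparation, benzodiazepine site on GABA-A alpha1; specific radioligand displacement read after 0.75 h by filtration and scintillation. Screen at 25 uM, then singleton titrations up to 50 uM; DMSO baseline.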

The target in assay [16] is rat Gamma-Aminobutyric Acid Type A Receptor BDZ, alpha 6 site (GABARa6), Gabra6 (gene 29708) (UniProt P30191). Put plainly: NVS_LGIC_rGABARa6: NovaScreen (NVS) Ligand-Gated Ion Channel Assay for rat Gamma-Aminobutyric Acid Type A Receptor BDZ, alpha 6 site (GABARa6) (AID 2283339). A digest of the protocol: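 Actives from a 25 uM duplicate screen were retested in concentration series (max 50 uM). Specific radioligand displacement from rat cerebellar membranes was counted by filter-based scintillation at 1 h; DMSO served as baseline.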

The next assay has as its target PGR (gene 5241) (UniProt P06401). Description: TOX21_PR_BLA_Followup_Antagonist_ratio: Tox21 HEK293 Progesterone Receptor (PR) Antagonism Beta-lactamase Follow-Up Assay, Ratio (AID 2283934). A digest of the protocol:
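Read-out: blue/green beta-lactamase FRET ratio (cleaved ch2 over uncleaved ch1), fitted relative to DMSO baseline. Cells: PR-UAS-bla HEK293T, GAL4-UAS reporter, stimulated with 1 nM R5020 final; 16 hr compound exposure, 37C.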

Assay [17] can be described thus: TOX21_PR_BLA_Followup_Agonist_viability: Viability Assessment in the Tox21 HEK293 Progesterone Receptor (PR) Agonism Beta-lactamase Follow-Up Assay (AID 2283935).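 Also: signal loss means lower viability so actives are cytotoxic.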 In a few lines:
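Luminescent ATP quantitation (CellTiter-Glo, 30 min, room temperature) in the same wells as the beta-lactamase read, on PR-UAS-bla HEK293T cells exposed to compound for 16 hr at 37C in 2% charcoal-stripped serum.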

Assay [18] in a line: TOX21_PR_BLA_Followup_Antagonist_viability: Viability Assessment in the Tox21 HEK293 Progesterone Receptor (PR) Antagonism Beta-lactamase Follow-Up Assay (AID 2283936).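 Also: cells exposed to compound with R5020 agonist for 16 h; hits lower the luminescence signal meaning cytotoxicity.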 In a few lines: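 PR-UAS-bla HEK293T cells in medium with 2% charcoal-stripped FBS were treated with compounds plus R5020 for 16 hr at 37C. After the beta-lactamase read, CellTiter-Glo was added to the same wells and luminescence read after 30 min at room temperature.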

Assay [19] is described as follows: TOX21_PR_LUC_Followup_Antagonist_viability: Viability Assessment in the Tox21 HEK293 Progesterone Receptor (PR) Antagonism Luciferase Follow-Up Assay (AID 2283940). A digest of the protocol: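 Read-out: CellTiter-Glo ATP luminescence, loss of signal taken as reduced viability. Cells: HEK293-PR-A-luc, 3,000/well, 5 h settling, then 16 h compound exposure at 37C, 0% CO2.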

Assay [20] is described as follows: TOX21_PR_LUC_Followup_Agonist_viability: Viability Assessment in the Tox21 HEK293 Progesterone Receptor (PR) Agonism Luciferase Follow-Up Assay (AID 2283941).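 Also: loss of signal means cytotoxicity so actives lower viability.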 In a few lines:
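Cytotoxicity counter-screen: ATP content by CellTiter-Glo luminescence, loss of signal = reduced viability. HEK293-PR-A-luc, 3,000 cells/well, compound exposure 16 h, 37C.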

The target of assay [21] is Bile acid receptor (Homo sapiens) (UniProt Q96RI1). Description: NVS_NR_hFXR_Agonist: NovaScreen (NVS) Nuclear Receptor Binding Assay for human Farnesoid X Receptor Agonism (FXR) (AID 2283347). In a few lines: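 Agonist-mode FXR assay read by time-resolved FRET 1 h after compound addition, using isolated human receptor protein without cells. Duplicate 25 uM single-point primary screen, concentration series for confirmed actives; DMSO as baseline.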

The target of assay [22] is mouse Estrogen Receptor alpha (Era), Esr1 (gene 13982) (UniProt P19785). Description: NVS_NR_mERa: NovaScreen (NVS) Nuclear Receptor Binding Assay for mouse Estrogen Receptor alpha (Era) (AID 2283378).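 Also: hit means loss of bound radioligand signal relative to DMSO.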 In a few lines: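 Cell-free radioligand competitive displacement binding, read by filter-based scintillation counting 18 h after dosing. Primary screen run in duplicate at 25 uM, actives retested in concentration series; loss of signal versus DMSO.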

12 compounds from PubChem BioAssay (EPA / NIEHS) can be followed below.

Inconclusive results are not listed. Activity calls are given as the source filed them. The calls were made as follows, unless noted: active = hit-call score of the fitted dose curve at least 0.9, where 1 is the maximum; inconclusive = response in the unintended direction; inactive = score below 0.9.

rat Gamma-Aminobutyric Acid Type A Receptor BDZ, alpha 6 site (GABARa6), Gabra6 (gene 29708), sequence (P30191 whole entry, looked up): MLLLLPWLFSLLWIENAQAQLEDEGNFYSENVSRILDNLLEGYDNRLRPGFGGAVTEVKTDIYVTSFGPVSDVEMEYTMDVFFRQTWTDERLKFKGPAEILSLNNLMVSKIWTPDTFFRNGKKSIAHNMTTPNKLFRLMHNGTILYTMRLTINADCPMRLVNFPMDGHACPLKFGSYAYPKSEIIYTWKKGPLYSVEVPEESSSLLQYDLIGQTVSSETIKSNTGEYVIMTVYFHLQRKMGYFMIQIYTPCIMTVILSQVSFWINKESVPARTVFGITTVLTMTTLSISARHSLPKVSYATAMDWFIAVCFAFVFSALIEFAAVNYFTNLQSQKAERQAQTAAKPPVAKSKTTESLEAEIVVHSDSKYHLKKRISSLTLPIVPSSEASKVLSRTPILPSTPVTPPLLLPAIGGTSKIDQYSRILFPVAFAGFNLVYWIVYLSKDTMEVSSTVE
Cellular tumor antigen p53 (Homo sapiens), sequence (P04637 whole entry, looked up): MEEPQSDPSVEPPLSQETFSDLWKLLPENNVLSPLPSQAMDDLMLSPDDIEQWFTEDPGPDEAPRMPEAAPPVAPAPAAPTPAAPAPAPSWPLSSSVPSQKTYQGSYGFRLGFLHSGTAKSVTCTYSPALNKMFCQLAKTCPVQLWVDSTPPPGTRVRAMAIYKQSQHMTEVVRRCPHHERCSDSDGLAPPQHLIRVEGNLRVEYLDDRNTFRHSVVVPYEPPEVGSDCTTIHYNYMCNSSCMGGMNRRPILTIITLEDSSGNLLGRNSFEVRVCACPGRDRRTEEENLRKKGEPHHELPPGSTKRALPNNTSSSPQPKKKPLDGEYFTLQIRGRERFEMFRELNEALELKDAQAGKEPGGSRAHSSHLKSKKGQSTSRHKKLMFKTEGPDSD
Norway rat Vesicular Monoamine Transporter (VMAT2), neurotransmitter transporter, Slc18a2 (gene 25549), sequence (Q01827 whole entry, looked up): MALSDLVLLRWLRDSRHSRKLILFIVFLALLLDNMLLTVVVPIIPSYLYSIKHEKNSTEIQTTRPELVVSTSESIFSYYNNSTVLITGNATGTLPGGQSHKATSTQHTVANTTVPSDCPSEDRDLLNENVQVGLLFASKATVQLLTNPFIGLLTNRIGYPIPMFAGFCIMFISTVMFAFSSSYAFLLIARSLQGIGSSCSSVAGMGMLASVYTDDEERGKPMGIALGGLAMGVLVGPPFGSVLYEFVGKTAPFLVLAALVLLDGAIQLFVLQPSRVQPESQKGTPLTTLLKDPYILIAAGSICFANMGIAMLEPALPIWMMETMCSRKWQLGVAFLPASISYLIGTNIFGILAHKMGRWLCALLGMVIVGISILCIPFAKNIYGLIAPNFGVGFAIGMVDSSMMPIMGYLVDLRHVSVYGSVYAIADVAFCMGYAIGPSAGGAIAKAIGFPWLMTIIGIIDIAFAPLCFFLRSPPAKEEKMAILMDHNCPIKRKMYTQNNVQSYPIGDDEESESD
Estrogen receptor (Homo sapiens), sequence (P03372 whole entry, looked up): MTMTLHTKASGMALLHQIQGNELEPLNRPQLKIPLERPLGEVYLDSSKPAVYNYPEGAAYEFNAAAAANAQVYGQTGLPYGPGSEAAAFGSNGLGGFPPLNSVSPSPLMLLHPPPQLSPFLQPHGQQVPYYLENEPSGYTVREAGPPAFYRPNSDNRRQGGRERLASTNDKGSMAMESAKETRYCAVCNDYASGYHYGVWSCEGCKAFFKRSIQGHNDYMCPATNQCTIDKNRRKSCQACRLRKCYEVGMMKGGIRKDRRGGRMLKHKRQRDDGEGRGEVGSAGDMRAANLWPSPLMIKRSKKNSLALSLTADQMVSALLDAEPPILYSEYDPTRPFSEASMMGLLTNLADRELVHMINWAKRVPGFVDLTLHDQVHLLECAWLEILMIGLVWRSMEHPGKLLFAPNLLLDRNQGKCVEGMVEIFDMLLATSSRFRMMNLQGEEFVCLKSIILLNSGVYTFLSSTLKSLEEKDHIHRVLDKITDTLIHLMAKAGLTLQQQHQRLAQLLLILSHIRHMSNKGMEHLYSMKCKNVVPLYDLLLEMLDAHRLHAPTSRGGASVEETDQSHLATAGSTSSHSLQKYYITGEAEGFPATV
rat Oxytocin Receptor (OXT), Oxtr (gene 25342), sequence (P70536 whole entry, looked up): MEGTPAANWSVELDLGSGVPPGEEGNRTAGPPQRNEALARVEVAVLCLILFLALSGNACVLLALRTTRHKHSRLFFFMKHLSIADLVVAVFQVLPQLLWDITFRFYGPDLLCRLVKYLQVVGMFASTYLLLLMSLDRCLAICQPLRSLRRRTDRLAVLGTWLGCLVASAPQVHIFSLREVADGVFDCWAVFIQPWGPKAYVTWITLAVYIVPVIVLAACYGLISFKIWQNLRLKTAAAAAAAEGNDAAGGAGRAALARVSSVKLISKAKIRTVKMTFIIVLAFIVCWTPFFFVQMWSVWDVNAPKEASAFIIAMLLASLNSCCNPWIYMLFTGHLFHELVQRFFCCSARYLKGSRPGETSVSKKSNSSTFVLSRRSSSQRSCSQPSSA
Bile acid receptor (Homo sapiens), sequence (Q96RI1 whole entry, looked up): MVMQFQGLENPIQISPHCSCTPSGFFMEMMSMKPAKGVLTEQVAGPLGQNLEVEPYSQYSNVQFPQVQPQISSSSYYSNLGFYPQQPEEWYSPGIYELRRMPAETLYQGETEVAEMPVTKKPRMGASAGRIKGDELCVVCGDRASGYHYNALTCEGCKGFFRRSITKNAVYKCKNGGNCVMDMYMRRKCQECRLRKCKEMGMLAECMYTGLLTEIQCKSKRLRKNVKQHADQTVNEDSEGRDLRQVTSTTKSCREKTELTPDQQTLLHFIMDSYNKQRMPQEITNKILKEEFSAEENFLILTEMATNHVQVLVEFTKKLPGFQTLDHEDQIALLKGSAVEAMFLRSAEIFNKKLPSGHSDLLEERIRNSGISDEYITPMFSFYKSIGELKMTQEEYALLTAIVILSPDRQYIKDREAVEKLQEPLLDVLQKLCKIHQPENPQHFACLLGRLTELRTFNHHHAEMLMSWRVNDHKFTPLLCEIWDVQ
PGR (gene 5241), sequence (P06401 whole entry, looked up, the tested form may be a part): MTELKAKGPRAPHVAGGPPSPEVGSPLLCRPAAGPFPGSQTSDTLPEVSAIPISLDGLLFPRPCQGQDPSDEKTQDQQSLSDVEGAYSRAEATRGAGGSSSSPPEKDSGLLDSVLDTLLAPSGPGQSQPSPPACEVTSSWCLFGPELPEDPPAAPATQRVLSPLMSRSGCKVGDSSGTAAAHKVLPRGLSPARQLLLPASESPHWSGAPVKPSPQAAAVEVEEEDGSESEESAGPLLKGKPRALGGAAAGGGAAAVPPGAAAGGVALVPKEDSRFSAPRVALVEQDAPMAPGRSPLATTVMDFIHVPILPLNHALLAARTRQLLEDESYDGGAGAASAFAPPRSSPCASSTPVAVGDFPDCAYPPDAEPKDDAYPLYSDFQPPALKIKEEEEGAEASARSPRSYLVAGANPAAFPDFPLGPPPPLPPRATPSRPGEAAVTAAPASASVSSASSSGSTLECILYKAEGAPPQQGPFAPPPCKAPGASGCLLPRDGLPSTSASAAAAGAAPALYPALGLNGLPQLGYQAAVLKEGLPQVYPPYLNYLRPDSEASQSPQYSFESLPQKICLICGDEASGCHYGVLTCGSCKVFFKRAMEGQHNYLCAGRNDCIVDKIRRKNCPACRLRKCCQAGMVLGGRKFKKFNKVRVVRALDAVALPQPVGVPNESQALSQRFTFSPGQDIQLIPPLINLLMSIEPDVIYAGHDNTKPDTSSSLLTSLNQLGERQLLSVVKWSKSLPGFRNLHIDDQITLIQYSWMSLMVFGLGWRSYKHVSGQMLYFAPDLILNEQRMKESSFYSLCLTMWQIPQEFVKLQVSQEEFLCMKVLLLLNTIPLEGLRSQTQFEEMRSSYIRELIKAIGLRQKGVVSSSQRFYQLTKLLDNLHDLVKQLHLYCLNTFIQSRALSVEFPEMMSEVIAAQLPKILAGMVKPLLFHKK
mouse Estrogen Receptor alpha (Era), Esr1 (gene 13982), sequence (P19785 whole entry, looked up): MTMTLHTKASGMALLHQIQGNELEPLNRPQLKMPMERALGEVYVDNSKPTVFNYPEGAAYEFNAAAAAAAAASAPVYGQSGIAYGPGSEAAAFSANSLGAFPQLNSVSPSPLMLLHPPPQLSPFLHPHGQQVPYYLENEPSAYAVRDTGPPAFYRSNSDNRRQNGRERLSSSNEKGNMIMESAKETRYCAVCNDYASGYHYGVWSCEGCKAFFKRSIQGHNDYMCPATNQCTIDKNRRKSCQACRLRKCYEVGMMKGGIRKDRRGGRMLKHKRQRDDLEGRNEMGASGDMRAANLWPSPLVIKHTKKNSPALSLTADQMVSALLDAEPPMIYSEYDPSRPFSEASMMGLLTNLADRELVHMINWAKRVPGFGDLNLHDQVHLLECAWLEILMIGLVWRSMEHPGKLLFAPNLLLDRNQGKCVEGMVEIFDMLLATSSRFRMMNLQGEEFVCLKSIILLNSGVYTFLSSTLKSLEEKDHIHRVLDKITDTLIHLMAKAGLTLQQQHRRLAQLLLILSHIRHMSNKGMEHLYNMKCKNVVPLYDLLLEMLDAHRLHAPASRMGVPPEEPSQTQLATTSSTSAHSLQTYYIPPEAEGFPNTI
bovine Gamma-Aminobutyric Acid Type A Receptor BDZ, alpha 1 site (GABARa1), GABRA1 (gene 780973), sequence (P08219 whole entry, looked up): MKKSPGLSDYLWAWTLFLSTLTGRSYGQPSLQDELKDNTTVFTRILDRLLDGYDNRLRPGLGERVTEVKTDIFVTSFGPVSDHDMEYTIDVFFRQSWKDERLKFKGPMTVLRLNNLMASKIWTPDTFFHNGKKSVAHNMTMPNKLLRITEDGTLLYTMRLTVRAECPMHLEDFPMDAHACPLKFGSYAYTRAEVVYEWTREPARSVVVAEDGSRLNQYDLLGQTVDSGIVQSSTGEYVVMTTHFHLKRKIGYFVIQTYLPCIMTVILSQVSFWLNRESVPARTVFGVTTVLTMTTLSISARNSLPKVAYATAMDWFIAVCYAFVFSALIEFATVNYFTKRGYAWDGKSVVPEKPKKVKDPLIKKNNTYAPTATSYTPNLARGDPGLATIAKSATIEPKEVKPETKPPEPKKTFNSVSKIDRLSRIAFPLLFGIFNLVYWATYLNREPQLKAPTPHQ

With `COC(=O)c1ccc(C(=O)OC)cc1`, the compound was classed as inactive in assay [1].
Turning to `IC(I)=C(I)I`, the call in assay [2], in assay [3], in [5], in assay [6] and in [9] was inactive. For the same compound, the AC50 was 13.2 µM (active) in [4], 12.8 µM (active) in [7], 13.7 µM (active) in [8] and 13.9 µM (active) in assay [10].
On to `CC(Oc1ccc(Oc2ncc(C(F)(F)F)cc2Cl)cc1)C(=O)O` (stereo not given), for which the result in assay [2], in [3], in assay [4], in assay [5], in assay [7] and in assay [11] was inactive. Further, the outcome in assay [12] and in [13] was inactive.
`CCCCOC(=O)CCCCCCCCC(=O)OCCCC`: in [14], the compound was classed as inactive.
`Clc1cc(Cl)c(Cl)cc1Cl`: the result in assay [15] was inactive.
With `O=c1n(CC2CO2)c(=O)n(CC2CO2)c(=O)n1CC1CO1` (stereo not given), in [16], the result was inactive.
As for `COP(=S)(NC(C)C)Oc1ccc(C)cc1[N+](=O)[O-]` (stereo not given), the AC50 in assay [2] was 11.5 µM (active); with PGR (gene 5241), 20.3 µM (active). The outcome in [17], in assay [18], in assay [19] and in assay [20] was inactive.
For the compound `COc1ccc(OC)c(N=Nc2c(O)ccc3ccccc23)c1`, in [16], the outcome was inactive. For the same compound, the AC50 in assay [1] is 107 nM (active).
Turning to `CS(=O)(=O)c1ccc(C2=C(c3ccccc3)C(=O)OC2)cc1`, the outcome in [16] was inactive.
Regarding `c1ccc(C[n+]2cccc3ccccc32)cc1`, in [21], the call was inactive.
`COC(=O)C(C)N(C(=O)Cc1ccccc1)c1c(C)cccc1C` (stereo not given): the call in [2], in [22] and in assay [3] was inactive.
Consider `CC(=N[Si](C)(C)C)O[Si](C)(C)C`, for which the result in [1] was inactive.
